Data on 39 molecules can be found in PubChem BioAssay (EPA / NIEHS).

Each structure is given as a SMILES string. Where “and” joins values, the source holds several entries; their conditions need not be identical. Equal values may be shown once. More than one record can exist for a structure, and the calls need not agree. Calls of active or inactive are those of the source. The calls were made as follows: active = hit-call score of the fitted dose curve at least 0.9, where 1 is the maximum; inactive = score below 0.9.

This test is described as follows: BSK_SAg_PBMCCytotoxicity: PBMC Cytotoxicity Assessment in the BioMAP Diversity Plus: SAg Assay (AID 2283093).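 Also: fitted both ways against DMSO so a hit may be loss or gain of signal.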 As to conditions: primary human HUVEC with PBMC. Here is the method:
BSK_SAg is a cell-based, multiplexed-readout assay that uses umbilical vein endothelium and peripheral blood mononuclear cells, a human vascular primary cell co-culture, with measurements taken at 24 hours after chemical dosing in a 96-well plate.BSK_SAg_PBMCCytotoxicity is an assay component measured in the BSK_SAg assay. It measures Alamar blue related to cell death using Alamar Blue Reduction technology.Data from the assay component BSK_SAg_PBMCCytotoxicity was analyzed into 1 assay endpoint. This assay endpoint, BSK_SAg_PBMCCytotoxicity, was analyzed with bidirectional fitting relative to DMSO as the negative control and baseline of activity. Using a type of viability reporter, gain or loss-of-signal activity can be used to understand changes in the viability. Furthermore, this assay endpoint can be referred to as a secondary readout, because this assay has produced multiple assay endpoints where this one serves a viability function. To generalize the intended target to other relatable targets, this assay endpoint is annotated to the cell cycle intended target family, where the subfamily is cytotoxicity.
The levels of cell surface (or secreted, indicated by the prefix "s") biomarker endpoints were measured by ELISA. Overt cytotoxicity to cells in confluent adherent cultures (all systems other than the BT system) was assessed by measuring total protein levels using sulforhodamine B (SRB) staining in parallel cultures at the time of biomarker measurements, indicated as SRB endpoints. For proliferation assays for adherent cell types, individual cell types are cultured at sub-confluence and relative cell numbers quantified by SRB staining at time points optimized for each system (48 h: 3C and CASM3C systems; 72 h: BT and HDF3CGF systems; 96 h: SAg system). SRB was performed by staining cells with 0.1% SRB after fixation with 10% TCA and reading wells at 560 nm.Viability and proliferation of PBMC (T cells) was quantified by Alamar Blue reduction for the SAg and BT systems. For PBMC viability (referred to as PBMC Cytotoxicity within the assay endpoint names), cells were plated (75,000/well in a 96-well plate) and then chemical samples added for 1 h before addition of activators, SEB and TSST-1 (20 ng/mL final concentration each). Cells were incubated for 90 h. Then, Alamar Blue (20 uL/well) (Invitrogen, Cat DAL1100) was added for 6 h, and the plates were read with a fluorescence microplate reader at 546/580 nm (excitation/emission). For PBMC proliferation, cells were plated and activated as above but incubated for only 16 h prior to addition of Alamar Blue. Plates were read after 6 h.
In general, AC50 refers to the concentration at which the activity in the assay is half-maximal. As to `ClC(Cl)=C(c1ccc(Cl)cc1)c1ccccc1Cl`, the AC50 is 10.9 µM (active).

Regarding `C=CC(=O)OCC(CC)(COC(=O)C=C)COC(=O)C=C`, the AC50 was 2.93 µM (active).

On to `ClC(Cl)(Cl)c1ccccc1`, for which the outcome was inactive.

As for `CCOP(=S)(OCC)SCSCC`, the result was inactive.

For the molecule `CC(Cl)(Cl)C(=O)O`, the result was inactive.

Take `CC(C)(C)c1ccccc1OP(=O)(Oc1ccccc1)Oc1ccccc1`: the AC50 is 33.2 µM (active).

With `OCC(F)(F)OC(F)(F)C(F)(F)OC(F)(F)C(F)(F)OC(F)(F)CO`, the outcome was inactive.

For the molecule `Cc1c([N+](=O)[O-])cc2c(c1[N+](=O)[O-])C(C)(C)CC2(C)C`, the AC50 was 15.3 µM (active).

As to `C=CC(=O)OCC(F)(F)C(F)F`, the concentration at half-maximal activity (AC50) was 15.1 µM (active) and the result was inactive.

On to `CC(Cc1ccc(OCC(=O)O)cc1)NCC(O)c1csc(C(F)(F)F)n1` (stereo not given), for which the result was inactive.

Consider `Cc1ccc([N+](=O)[O-])cc1C`, for which the result was inactive.

Consider `CCOc1ccc(C(C)(C)COCc2cccc(Oc3ccccc3)c2)cc1`, for which the outcome was inactive.

In the case of `CC(O)C(F)(F)C(F)(F)F` (stereo not given), the outcome was inactive.

As for `ClC1=C(Cl)C2(Cl)C3C(Cl)C(Cl)CC3C1(Cl)C2(Cl)Cl` (stereo not given), the AC50 was 13.8 µM (active).

As to `O=C(O)C(Cl)Cl`, the result was inactive.

In the case of `c1ccc2c(c1)Nc1ccccc1S2`, the half-maximal activity concentration (AC50) was 2.19 µM (active).

For `O=S(=O)(F)C(F)(F)C(F)(F)C(F)(F)C(F)(F)C(F)(F)C(F)(F)C(F)(F)C(F)(F)F`, the outcome was inactive.

Consider `CCCCN(CCCC)SN(C)C(=O)Oc1cccc2c1OC(C)(C)C2`, for which the AC50 was 25 µM (active).

For the molecule `COP(=O)(O)OC`, the result was inactive.

Turning to `CCNc1nc(Cl)nc(NC(C)(C)C)n1`, the outcome was inactive.

For the molecule `O=[N+]([O-])c1ccccc1`, the outcome was inactive.

For `CCOP(=S)(S)OCC`, the result was inactive.

In the case of `CCOP(=S)(NC(C)C)Oc1ccccc1C(=O)OC(C)C` (stereo not given), the result was inactive.

As for `Nc1ccc([N+](=O)[O-])cc1Cl`, the outcome was inactive.

Regarding `CCCCN(CCCC)N=O`, the outcome was inactive.

Take `CSC(C)(C)C=NO`: the outcome was inactive.

With `CCN(CC)c1ccccc1`, the outcome was inactive.

Turning to `Cc1ccc(N)cc1N`, the outcome was inactive.

Take `O=C(O)C(F)(F)OC(F)(F)C(F)(F)OC(F)(F)C(=O)O`: the outcome was inactive.

As for `[N-]=[N+]=[N-]`, the outcome was inactive.

`N#Cc1c(-c2ccc(Cl)cc2)[nH]c(C(F)(F)F)c1Br`: the AC50 was 5.4 µM (active).

As for `CCOP(=S)(OCC)SCS(=O)(=O)CC`, the outcome was inactive.

On to `CCCCC(CC)COC(=O)c1c(Br)c(Br)c(Br)c(Br)c1C(=O)OCC(CC)CCCC` (stereo not given), for which the result was inactive.

Regarding `O=C(O)C1C(C(=O)O)C2(Cl)C(Cl)=C(Cl)C1(Cl)C2(Cl)Cl` (stereo not given), the outcome was inactive.

Turning to `CC(Cl)CN(C)C` (stereo not given), the result was inactive.

As to `FC(F)(F)C(F)(C(F)(F)F)C(F)(F)C(F)(F)CC1CO1` (stereo not given), the outcome was inactive.

Regarding `O=P(OCC(Br)CBr)(OCC(Br)CBr)OCC(Br)CBr` (stereo not given), the outcome was inactive.

As to `COCCOCCO`, the outcome was inactive.

As to `OCC(F)(F)OC(F)(F)C(F)(F)OC(F)(F)C(F)(F)OC(F)(F)F`, the concentration at half-maximal activity (AC50) was 15.3 µM (active) and 21.2 µM (active).
